# Test results published in PubChem BioAssay.
# Where “and” joins values, the source holds several entries; their conditions need not be identical. Equal values may be shown once. Records with an inconclusive call do not appear. Calls of active or inactive are those of the source. Unless noted, the rule behind the calls is not given here.
# Tests used:
# [1] = Wnt pathway potentiators raising nuclear beta-catenin – imaging, WNT3A-conditioned medium, mouse C2C12, NPC library, primary screen (AID 1117326; in the data active = nuclear beta-catenin stimulation mostly above about 4.2%, no sharp cut-off; inactive = mostly below about 10%); conditions: stronger effect = higher value
# [2] = glutamate transport activators, MN-1 cells, MN-1 cell line (AID 1612); conditions: MN-1 motor neuron cells, stronger effect = higher value;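 note: tested at 1 µM final; 0% = mean of DMSO vehicle wells on each plate; positive means more glutamate uptake than control and negative means less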
# [3] = GFP-Q80 aggregate reduction, neuronal-like cells, cell-based, NGF-treated PC12, GFPQ80 (AID 1614); conditions: PC12 NGF-treated GFP-polyQ80 inclusion reduction;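 note: lower means fewer inclusions and 0 means no inclusions at all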
# [4] = 75Q-TubH aggregate inhibition, S. cerevisiae, yeast (AID 1616); conditions: S. cerevisiae 75Q-TubH polyglutamine aggregation suppression; stronger effect = higher value
# [5] = compounds altering circadian rhythm period length – cell-based, LOPAC library, luminescence reporter (AID 2774); conditions: circadian reporter cells, at 7 µM, actives lie on both sides;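 note: values are relative to mean of DMSO wells on each plate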
# [6] = compounds altering viability of human ES cells (AID 493140); conditions: human embryonic stem cell survival screen; stronger effect = higher value;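 note: cells exposed to compounds for four days before counting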
# [7] = P. berghei load reduction in hepatocytes – cell-based, HepG2, luciferase luminescence, HepG2 viability, primary screen (AID 624349; in the data active = parasite load remaining mostly below about 12%, no sharp cut-off; inactive = mostly above about 10%;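 note: 100% = mean of DMSO negative control wells on the same plate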); conditions: P. berghei liver stage in HepG2, luciferase luminescence, concentration not given here; parasite load remaining: stronger effect = lower value; viability: measured here: HepG2 viability without parasites
# [8] = test system: Hepatitis C virus NS3 helicase; experiment: blockers of NS3h binding to ssDNA – biochemical, fluorescence polarization, LOPAC1280 library, primary screen (AID 687035; in the data active = inhibition above about 37%); conditions: Purified HCV NS3 helicase, Cy5-dT15 ssDNA binding fluorescence polarization; stronger effect = higher value; concentration not given here
# [9] = compounds altering Cy5-DNA-NS3h complex signal – biochemical, LOPAC1280, artefact control for HCV NS3 helicase inhibitor project (AID 687037); conditions: Cy5-DNA-NS3h complex fluorescence interference counterscreen
# [10] = rescue of PC12 cells from polyQ htt toxicity – LDH release (AID 1610); conditions: PC12 mutant huntingtin toxicity, final LDH at 4 uM, stronger effect = lower value
# [11] = signal quenchers or enhancers, Cy5 substrate/SSB – biochemical, NIH Clinical Collection, E. coli SSB, artefact control for HCV NS3 helicase inhibitor project (AID 743268); conditions: Cy5-oligo bound E. coli SSB, fluorescence interference
# [12] = test system: Hepatitis C virus NS3 helicase; experiment: blockers of NS3h binding to DNA – biochemical, fluorescence polarization, NIH Clinical Collection, primary screen (AID 743270); conditions: NS3 helicase binding to Cy5-dT15 DNA, stronger effect = higher value, concentration not given here
# [13] = target: Single-stranded DNA-binding protein (Escherichia coli (strain K12)) (UniProt P0AGE0); experiment: SSB-ssDNA binding inhibitors – biochemical, fluorescence polarization, NIH Clinical Collection, counter-screen for HCV NS3 helicase inhibitor project (AID 743271; in the data active = inhibition above about 28%); conditions: E. coli SSB-DNA binding, stronger effect = higher value, concentration not given here
# [14] = compounds distorting NS3 helicase fluorescence signal – biochemical, NIH Clinical Collection, artefact control for HCV NS3 helicase inhibitor project (AID 743272); conditions: fluorescence interference counterscreen, HCV NS3 helicase assay; stronger effect = lower value;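 note: HCV NS3 helicase with a Cy5 labelled single stranded DNA probe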
smiles,measurement,setting,value
COc1cc(/C=C/C(=O)CC(=O)/C=C/c2ccc(O)c(OC)c2)ccc1O,nuclear beta-catenin stimulation,[1]; at 10 µM,1.5% (inactive)
same,nuclear beta-catenin stimulation,"[1]; stimulation, at 2 µM",-2.5%
CCO/C([O-])=N/c1c[n+](N2CCOCC2)no1,glutamate uptake change,[2],3.92%
same,inclusion score,[3],2
same,aggregation suppression score,[4],1.23
same,period change,[5],0.065 h (inactive)
same,survival,[6],4.75 (inactive)
same,nuclear beta-catenin stimulation,[1]; at 10 µM,0.8% (inactive)
same,nuclear beta-catenin stimulation,"[1]; stimulation, at 2 µM",1.2%
Nc1ccc(S(=O)(=O)Nc2ccnn2-c2ccccc2)cc1,glutamate uptake change,[2],16.6%
same,inclusion score,[3],2
same,aggregation suppression score,[4],0.956
same,period change,[5],0.065 h (inactive)
same,survival,[6],28 (inactive)
same,parasite load remaining,[7],33% (inactive) and 120% (inactive) and 106% (inactive)
same,viability,[7],49.4% and 69.4% and 93.2%
same,inhibition,[8],1% (inactive)
same,fluorescence ratio (interference),[9],1 (inactive)
same,nuclear beta-catenin stimulation,[1]; at 10 µM,0.1% (inactive)
same,nuclear beta-catenin stimulation,"[1]; stimulation, at 2 µM",-0.2%
NC(=O)N/N=C/c1ccc([N+](=O)[O-])o1,normalised LDH release,[10],0.973
same,glutamate uptake change,[2],16.7%
same,inclusion score,[3],2
same,aggregation suppression score,[4],0.831
same,survival,[6],16.2 (inactive)
same,nuclear beta-catenin stimulation,[1]; at 10 µM,7.6% (inactive)
same,nuclear beta-catenin stimulation,"[1]; stimulation, at 2 µM",2%
CC1(C)O[C@H]2CC(=O)OC[C@]23[C@H]2CC[C@@]4(C)[C@H](c5ccoc5)OC(=O)[C@H]5O[C@]54[C@]2(C)C(=O)C[C@@H]13,nuclear beta-catenin stimulation,[1]; at 10 µM,-0.3% (inactive)
same,nuclear beta-catenin stimulation,"[1]; stimulation, at 2 µM",0.6%
O=C1OCCN1/N=C/c1ccc([N+](=O)[O-])o1,glutamate uptake change,[2],4.62%
same,inclusion score,[3],2
same,aggregation suppression score,[4],0.223
same,nuclear beta-catenin stimulation,[1]; at 10 µM,1.7% (inactive)
same,nuclear beta-catenin stimulation,"[1]; stimulation, at 2 µM",-0.6%
C[N+](C)(C)CCOC(N)=O,normalised LDH release,[10],0.399
same,glutamate uptake change,[2],-6.66%
same,inclusion score,[3],2
same,aggregation suppression score,[4],1.67
same,period change,[5],0.05 h (inactive)
same,survival,[6],4.67 (inactive)
same,inhibition,[8],-1% (inactive)
same,fluorescence ratio (interference),[9],0.9 (inactive)
same,nuclear beta-catenin stimulation,[1]; at 10 µM,-0.5% (inactive)
same,nuclear beta-catenin stimulation,"[1]; stimulation, at 2 µM",2.3%
O=C(Nc1ccc([N+](=O)[O-])cc1Cl)c1cc(Cl)ccc1O,normalised LDH release,[10],-0.146
same,glutamate uptake change,[2],-52.2%
same,aggregation suppression score,[4],0.882
same,period change,[5],0.06 h (inactive)
same,survival,[6],1.67 (inactive)
same,parasite load remaining,[7],-1.67% (inactive) and -1.04% (inactive) and -2.1% (inactive)
same,viability,[7],26.1% and 53.7% and 67.1%
same,inhibition,[8],-2% (inactive)
same,fluorescence ratio (interference),[9],1 (inactive)
same,nuclear beta-catenin stimulation,[1]; at 10 µM,56.2% (active)
same,nuclear beta-catenin stimulation,"[1]; stimulation, at 2 µM",33.1%
Nc1ccc(C(=O)O)c(O)c1,glutamate uptake change,[2],2.47%
same,inclusion score,[3],2
same,aggregation suppression score,[4],1.24
same,nuclear beta-catenin stimulation,[1]; at 10 µM,0.9% (inactive)
same,nuclear beta-catenin stimulation,"[1]; stimulation, at 2 µM",1.5%
CN(C)[C@@H]1C(=O)C(C(N)=O)=C(O)[C@@]2(O)C(=O)C3=C(O)c4c(O)ccc(Cl)c4[C@@H](O)[C@H]3C[C@@H]12,glutamate uptake change,[2],0.55%
same,inclusion score,[3],0
same,aggregation suppression score,[4],0.533
same,period change,[5],0.065 h (inactive)
same,survival,[6],2.92 (inactive)
same,parasite load remaining,[7],68.4% (inactive) and 96.7% (inactive) and 81.2% (inactive)
same,viability,[7],95.5% and 71.1% and 88.6%
same,inhibition,[8],-3% (inactive)
same,fluorescence ratio (interference),[9],1 (inactive)
same,nuclear beta-catenin stimulation,[1]; at 10 µM,6.3% (inactive)
same,nuclear beta-catenin stimulation,"[1]; stimulation, at 2 µM",4.3%
CC1=NN(c2ccccc2)C(=O)C1,glutamate uptake change,[2],-0.14%
same,inclusion score,[3],2
same,aggregation suppression score,[4],0.985
same,nuclear beta-catenin stimulation,[1]; at 10 µM,0.5% (inactive)
same,nuclear beta-catenin stimulation,"[1]; stimulation, at 2 µM",0.8%
C[C@H]1c2cccc(O)c2C(O)=C2C(=O)[C@]3(O)C(O)=C(C(N)=O)C(=O)[C@@H](N(C)C)[C@@H]3[C@@H](O)[C@@H]21,normalised LDH release,[10],0.903
same,glutamate uptake change,[2],-7.42%
same,inclusion score,[3],0.5
same,aggregation suppression score,[4],0.446
same,period change,[5],-0.14 h (inactive)
same,parasite load remaining,[7],95% (inactive) and 57.5% (inactive) and 31.3% (inactive)
same,viability,[7],76.2% and 97.6% and 73.5%
same,inhibition,[8],-1% (inactive)
same,fluorescence ratio (interference),[9],1 (inactive)
same,nuclear beta-catenin stimulation,[1]; at 10 µM,-0.3% (inactive)
same,nuclear beta-catenin stimulation,"[1]; stimulation, at 2 µM",3.8%
O=c1[nH]cnc2nc[nH]c12,nuclear beta-catenin stimulation,[1]; at 10 µM,-0.2% (inactive)
same,nuclear beta-catenin stimulation,"[1]; stimulation, at 2 µM",1.5%
C#CCN(C)Cc1ccccc1,glutamate uptake change,[2],-1.37%
same,inclusion score,[3],2
same,aggregation suppression score,[4],1.43
same,period change,[5],0.06 h (inactive)
same,survival,[6],31.2 (inactive)
same,parasite load remaining,[7],33.9% (inactive) and 101% (inactive) and 59.8% (inactive)
same,viability,[7],48.5% and 89.5% and 94.1%
same,inhibition,[8],-3% (inactive)
same,fluorescence ratio (interference),[9],1 (inactive)
same,nuclear beta-catenin stimulation,[1]; at 10 µM,2.1% (inactive)
same,nuclear beta-catenin stimulation,"[1]; stimulation, at 2 µM",3.2%
Oc1c(Cl)cc(Cl)c(Cl)c1Cc1c(O)c(Cl)cc(Cl)c1Cl,normalised LDH release,[10],0.936
same,glutamate uptake change,[2],-31.4%
same,aggregation suppression score,[4],-0.244
same,parasite load remaining,[7],-3.37% (inactive) and -0.17% (inactive) and -0.05% (inactive)
same,viability,[7],54.9% and 42.6% and 53.4%
same,fluorescence ratio,[11],1.01 (inactive)
same,inhibition,[12],15.9% (inactive)
same,inhibition,[13],20.1% (inactive)
same,fluorescence ratio,[14],0.92 (inactive)
same,nuclear beta-catenin stimulation,[1]; at 10 µM,15% (inactive)
same,nuclear beta-catenin stimulation,"[1]; stimulation, at 2 µM",8.3%
Oc1c(Cl)cc(Cl)cc1Sc1cc(Cl)cc(Cl)c1O,normalised LDH release,[10],1.06
same,glutamate uptake change,[2],-39%
same,aggregation suppression score,[4],0.0465
same,parasite load remaining,[7],21.9% (inactive) and 0.17% (inactive)
same,viability,[7],65.4% and 70%
same,nuclear beta-catenin stimulation,[1]; at 10 µM,41.4% (active)
same,nuclear beta-catenin stimulation,"[1]; stimulation, at 2 µM",1.5%
Cc1cc(C2CCCCC2)n(O)c(=O)c1,normalised LDH release,[10],0.668
same,glutamate uptake change,[2],-12%
same,aggregation suppression score,[4],0.0349
same,survival,[6],0.667 (inactive)
same,nuclear beta-catenin stimulation,[1]; at 10 µM,64.4% (active)
same,nuclear beta-catenin stimulation,"[1]; stimulation, at 2 µM",14.3%
CC(=O)OCC1=C(C(=O)O)N2C(=O)[C@@H](NC(=O)CSc3ccncc3)[C@H]2SC1,glutamate uptake change,[2],-2.14%
same,inclusion score,[3],2
same,aggregation suppression score,[4],1.12
same,period change,[5],0.035 h (inactive)
same,survival,[6],1.83 (inactive)
same,parasite load remaining,[7],79.7% (inactive) and 64.8% (inactive)
same,viability,[7],79.3% and 105%
same,nuclear beta-catenin stimulation,[1]; at 10 µM,-0.8% (inactive)
same,nuclear beta-catenin stimulation,"[1]; stimulation, at 2 µM",1.1%
